# Source: PubChem BioAssay (NCATS)
# Active and inactive are the calls of the source. The call rests on the fitted dose curve; in most records, active means well fitted inhibition curve with a large enough effect; inconclusive means small, poorly fitted or top-dose-only effect; inactive means no such curve, though single readings can be large or run the other way.
# Molecular target: Single-stranded DNA cytosine deaminase (Homo sapiens) (UniProt Q9GZX7)
# Assay: Validation qHTS assay for inhibitors of Activation Induced Cytidine Deaminase (AID): AID signal (AID 1347429)
# Conditions: Recombinant AID, FRET ssDNA deamination with UDG, fluorescence; series mostly up to 115 µM; activity change, negative = inhibition: at the top concentration
# Procedure, shortened: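 AID+UDG coupled FRET deamination; cpds up to 114 uM final; DJC20/DJC23 substrate, 4 hr RT; NaOH stop, 30 min RT; read Ex 540/Em 590.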
# On the % scale 0 is the no-effect control and ±100 the full control effect.
# Chain of Single-stranded DNA cytosine deaminase (Homo sapiens) (Q9GZX7 whole entry, looked up): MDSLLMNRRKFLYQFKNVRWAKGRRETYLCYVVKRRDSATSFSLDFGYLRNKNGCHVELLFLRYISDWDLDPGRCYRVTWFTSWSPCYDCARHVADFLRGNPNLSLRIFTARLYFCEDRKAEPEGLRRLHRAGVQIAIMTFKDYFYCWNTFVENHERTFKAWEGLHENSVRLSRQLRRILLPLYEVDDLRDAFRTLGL
row,SMILES,"activity change, negative = inhibition"
1,Nc1nc(Cl)nc2c1ncn2[C@@H]1O[C@H](COP(=O)(O)OP(=O)(O)OP(=O)(O)O)[C@@H](O)[C@H]1O,6.92% (inactive)
2,CCCN(CC1CC1)c1nc(C)nc(Nc2c(Cl)cc(Cl)cc2Cl)c1Cl,1.31% (inactive)
3,Nc1nc(SCc2ccc([N+](=O)[O-])cc2)c2ncn([C@@H]3O[C@H](CO)[C@@H](O)[C@H]3O)c2n1,10.5% (inactive)
4,CSc1nc(N)c2ncn([C@@H]3O[C@H](COP(=O)(O)OP(=O)(O)OP(=O)(O)O)[C@@H](O)[C@H]3O)c2n1,-9.63% (inactive)
5,Nc1ncnc2c1ncn2[C@@H]1O[C@H](COP(=O)(O)OP(=O)(O)OP(=O)(O)OP(=O)(O)OC[C@@H]2O[C@H](n3cnc4c(N)ncnc43)[C@@H](O)[C@H]2O)[C@@H](O)[C@H]1O,10.4% (inactive)
6,COc1ccc2c(c1)CCC1C2CC[C@@]2(C)C1CC[C@@H]2NCCCCCCN1C(=O)CCC1=O (some centres not stated),5.41% (inactive)
7,O=C(O)c1cc(=O)c2c(Cl)cc(Cl)cc2[nH]1,22.6% (inactive)
8,Oc1ccc(C2CNCc3sccc32)cc1O (configuration not stated),22.6% (inactive)
9,COc1cc(OC)c(/C=C2/C(=O)Nc3ccccc32)c(OC)c1,11.5% (inactive)
10,NC(=O)C1=CN(C2OC(COP(=O)(O)OP(=O)(O)OC[C@H]3O[C@@H](n4cnc5c(N)ncnc54)[C@H](OP(=O)(O)O)[C@@H]3O)C(O)C2O)C=CC1 (some centres not stated),61.2% (inactive)
11,CNC(=O)[C@H]1O[C@@H](n2cnc3c(NCc4ccc(N)cc4)ncnc32)[C@H](O)[C@@H]1O,95.2% (inactive)
12,O=C(O)c1cc([N+](=O)[O-])ccc1NCCCc1ccccc1,-9.31% (inactive)
13,CC(=O)SCC[N+](C)(C)C,15.5% (inactive)
14,CNc1ncnc2c1ncn2[C@@H]1O[C@H](CO)[C@@H](O)[C@H]1O,15.7% (inactive)
15,NC(CCCP(=O)(O)O)C(=O)O (configuration not stated),10.8% (inactive)
16,Cc1cc2c(cc1Cl)N(C(=O)Nc1ccc(Oc3cccnc3C)nc1)CC2,13.5% (inactive)
17,C[N+]1(C)CCC(OC(=O)C(c2ccccc2)c2ccccc2)CC1,13% (inactive)
18,Fc1cccc(/C=N/N=C/c2cccc(F)c2)c1,12.7% (inactive)
19,COc1ccccc1CNCCCCCCNCCCCCCCCNCCCCCCNCc1ccccc1OC,121% (inactive)

row,SMILES,"activity change, negative = inhibition"
1,CCCCCCCCCCCCCCCC(=O)OC(CC(=O)O)C[N+](C)(C)C (configuration not stated),11.2% (inactive)
2,CC12C(=O)OC(=O)C1(C)C1CCC2O1 (configuration not stated),17.1% (inactive)
3,OC[C@H]1O[C@@H](n2cnc3c(NC4CCCCC4)ncnc32)[C@H](O)[C@@H]1O,9.76% (inactive)
4,CN(C)c1nc(N)c(C(=O)N=C(N)N)nc1Cl,14.7% (inactive)
5,O=C(O)CNC(=O)C(CS)Cc1ccccc1 (configuration not stated),25.7% (inactive)
6,O=C(O)CC1CCCc2ccccc2C1O (configuration not stated),25.4% (inactive)
7,CC(=O)/C=C1\C(=O)N(C)c2ccccc21,13.1% (inactive)
8,Oc1cc2c(cc1O)CN(C(=S)NCCc1ccc(Cl)cc1)CCC2,2.9% (inactive)
9,CCN(CC)c1ncnc2c1ncn2[C@@H]1O[C@H](COP(=O)(O)OP(=O)(O)C(Br)(Br)P(=O)(O)O)[C@@H](O)[C@H]1O,5.15% (inactive)
10,Cc1ccc(S(=O)(=O)/C=C/C#N)cc1,20.6% (inactive)
11,C=CC(C)=C[C@@]1(C)SC(=O)C(C)=C1O,17.3% (inactive)
12,CC(C)(C)c1ccc(S(=O)(=O)/C=C/C#N)cc1,16.8% (inactive)
13,O=[N+]([O-])c1ccc(CSc2ncnc3c2ncn3[C@@H]2O[C@H](CO)[C@@H](O)[C@H]2O)cc1,17.3% (inactive)
14,C[C@@H](CN1CCC(Cc2ccccc2)CC1)[C@@H](O)c1ccc(O)cc1,19.8% (inactive)
15,Clc1ccc(N2CCN(Cc3cc4ccccn4n3)CC2)cc1,7.63% (inactive)
16,CCCCCCCC/C=C\CCCCCCCC(=O)NCCO,-1.69% (inactive)
17,COc1ccc(NC(=O)/C=C/c2ccc(Cl)cc2)cc1,29.3% (inactive)
18,N#C/C(=C\c1ccc(-c2cc(Cl)ccc2Cl)o1)C(=O)Nc1cccc2ncccc12,-11.1% (inactive)
